# Measured values as given in ChEMBL document CHEMBL3988442, “University of Dundee, Small-Polar-MMV Screening Library” (2021).
# For some of these results: Entries with a potency or affinity are not part of this list.
# Experiments:
# [1] = biological target: T1, Methionyl-tRNA synthetase, putative (Leishmania donovani (strain BPK282A1)) (UniProt E9BF75); experiment: Leishmania donovani Methionine tRNA synthetase (LdMetRS):v7. Dose response assay; assay type: functional; set-up: conc 80 nM, time 150 minutes
# T1 sequence (whole entry): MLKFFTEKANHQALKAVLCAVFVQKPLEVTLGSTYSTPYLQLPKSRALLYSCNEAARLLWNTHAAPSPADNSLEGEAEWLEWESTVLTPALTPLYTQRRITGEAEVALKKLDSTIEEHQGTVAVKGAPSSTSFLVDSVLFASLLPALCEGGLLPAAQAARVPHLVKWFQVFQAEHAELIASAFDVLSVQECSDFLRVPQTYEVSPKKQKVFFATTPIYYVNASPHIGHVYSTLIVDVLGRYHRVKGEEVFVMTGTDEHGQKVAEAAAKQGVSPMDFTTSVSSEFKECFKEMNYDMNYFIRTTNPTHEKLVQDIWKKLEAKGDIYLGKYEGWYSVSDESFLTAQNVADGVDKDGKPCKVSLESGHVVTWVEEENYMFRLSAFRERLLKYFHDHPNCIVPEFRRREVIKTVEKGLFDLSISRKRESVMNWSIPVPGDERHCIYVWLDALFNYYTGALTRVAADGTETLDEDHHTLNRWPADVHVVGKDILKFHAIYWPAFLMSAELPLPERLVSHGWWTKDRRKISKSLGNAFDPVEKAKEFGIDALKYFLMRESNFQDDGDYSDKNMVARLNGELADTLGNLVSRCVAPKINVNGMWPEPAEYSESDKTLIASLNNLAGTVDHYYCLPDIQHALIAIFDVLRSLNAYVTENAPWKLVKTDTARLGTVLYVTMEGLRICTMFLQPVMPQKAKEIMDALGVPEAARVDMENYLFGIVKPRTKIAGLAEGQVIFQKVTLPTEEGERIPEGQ
# [2] = biological target: Protein translocase subunit SecA (Escherichia coli (strain K12)) (UniProt P10408); experiment: Assay to Identify E. coli SecA ATPase Inhibitors; assay type: functional; set-up: scale not given: direction of the effect not stated beside the values; conditions: 30 µM
# [3] = biological target: T2, Ubiquitin-activating enzyme e1, putative (Leishmania donovani (strain BPK282A1)) (UniProt E9BSI1); experiment: Leishmania donovani Ubiquitin Activating Enzyme (LdE1); assay type: functional; set-up: scale not given: direction of the effect not stated beside the values; conditions: 30 µM
# T2 sequence (whole entry): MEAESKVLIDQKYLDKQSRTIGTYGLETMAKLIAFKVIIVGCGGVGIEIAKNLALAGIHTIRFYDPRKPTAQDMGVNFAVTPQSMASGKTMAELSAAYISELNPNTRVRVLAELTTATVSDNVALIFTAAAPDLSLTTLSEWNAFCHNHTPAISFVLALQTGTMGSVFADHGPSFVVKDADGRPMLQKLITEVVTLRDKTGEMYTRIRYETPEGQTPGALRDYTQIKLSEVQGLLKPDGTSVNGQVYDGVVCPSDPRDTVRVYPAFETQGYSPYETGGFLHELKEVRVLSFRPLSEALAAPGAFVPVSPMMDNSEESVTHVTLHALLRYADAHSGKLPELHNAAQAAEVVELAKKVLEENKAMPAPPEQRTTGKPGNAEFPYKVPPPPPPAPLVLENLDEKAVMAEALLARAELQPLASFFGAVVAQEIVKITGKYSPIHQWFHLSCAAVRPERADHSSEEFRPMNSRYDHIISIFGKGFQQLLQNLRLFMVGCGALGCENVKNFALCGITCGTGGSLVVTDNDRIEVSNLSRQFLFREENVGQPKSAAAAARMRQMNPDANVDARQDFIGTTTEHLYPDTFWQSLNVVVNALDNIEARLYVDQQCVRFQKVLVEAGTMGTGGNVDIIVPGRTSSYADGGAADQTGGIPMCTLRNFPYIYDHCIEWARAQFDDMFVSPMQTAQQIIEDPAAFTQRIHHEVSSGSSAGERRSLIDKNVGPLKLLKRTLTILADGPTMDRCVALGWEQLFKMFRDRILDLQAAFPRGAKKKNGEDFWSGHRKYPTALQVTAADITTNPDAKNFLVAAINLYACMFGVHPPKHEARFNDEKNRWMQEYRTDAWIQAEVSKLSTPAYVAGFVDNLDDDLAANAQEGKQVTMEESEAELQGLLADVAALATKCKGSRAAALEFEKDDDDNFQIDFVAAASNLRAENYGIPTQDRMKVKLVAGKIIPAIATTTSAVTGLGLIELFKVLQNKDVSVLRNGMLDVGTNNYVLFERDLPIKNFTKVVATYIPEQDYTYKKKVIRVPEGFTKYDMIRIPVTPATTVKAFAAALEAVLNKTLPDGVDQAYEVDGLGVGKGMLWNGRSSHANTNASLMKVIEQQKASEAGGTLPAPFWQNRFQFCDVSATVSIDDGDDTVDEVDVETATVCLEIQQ
# [4] = biological target: AMP-activated protein kinase, AMPK (Homo sapiens) (UniProt P54646+O43741+P54619+Q9UGJ0+Q9Y478+Q13131+Q9UGI9); experiment: AMP-dependent Kinase enzyme assay. An in vitro enzyme assay that detects ADP turnover that is directly proportional to AMPK activity. This uses naive AMPK that is activated during the assay with MK-8722; assay type: functional; set-up: scale not given: direction of the effect not stated beside the values; conditions: 30 µM
# [5] = biological target: Sialic acid-binding Ig-like lectin 9 (Homo sapiens) (UniProt Q9Y336); experiment: Hs-Siglec9 ALPHAscreen SOP 20170721; set-up: scale not given: direction of the effect not stated beside the values; conditions: 10 µM
# Trypanosoma cruzi = experiment: Trypanosoma cruzi phosphomannomutase and mannose-1-phosphate guanylyltransferase assay; assay type: functional; set-up: scale not given: direction of the effect not stated beside the values; conditions: 10 µM
# [6] = biological target: T3, Arginase-2, mitochondrial (Homo sapiens) (UniProt P78540); experiment: in vitro enzyme assay to detect the production of urea directly proportional to the activity of Arginase II; assay type: functional; set-up: scale not given: in the data most compounds retested in dose-response had high values; conditions: 33.3 µM
# T3 sequence (whole entry): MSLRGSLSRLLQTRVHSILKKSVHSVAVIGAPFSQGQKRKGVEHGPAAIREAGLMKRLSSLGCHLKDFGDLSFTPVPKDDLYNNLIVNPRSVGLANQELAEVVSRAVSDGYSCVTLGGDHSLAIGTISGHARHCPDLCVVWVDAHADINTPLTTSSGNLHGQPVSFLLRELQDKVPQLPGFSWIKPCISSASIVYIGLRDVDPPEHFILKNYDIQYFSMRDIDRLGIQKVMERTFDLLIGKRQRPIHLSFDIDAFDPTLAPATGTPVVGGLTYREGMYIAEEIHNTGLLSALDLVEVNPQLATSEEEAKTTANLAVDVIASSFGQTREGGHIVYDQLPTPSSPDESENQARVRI
# [7] = biological target: T4, Proteasome subunit beta (Trypanosoma cruzi) (UniProt O96673); experiment: Trypanosoma cruzi proteasome chymotrypsin-like activity (TcProtChymo) assay.; assay type: functional; set-up: scale not given: in the data most compounds retested in dose-response had high values; conditions: 9.37 µM
# T4 sequence (whole entry): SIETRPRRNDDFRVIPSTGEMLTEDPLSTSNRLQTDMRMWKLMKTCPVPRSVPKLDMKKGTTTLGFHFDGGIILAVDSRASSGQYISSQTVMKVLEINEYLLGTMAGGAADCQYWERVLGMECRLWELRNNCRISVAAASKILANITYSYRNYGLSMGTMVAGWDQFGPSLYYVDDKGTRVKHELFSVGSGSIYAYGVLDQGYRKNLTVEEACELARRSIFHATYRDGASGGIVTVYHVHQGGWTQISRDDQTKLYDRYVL
# Homo sapiens = organism: Homo sapiens; experiment: To identify inhibition of the IFN signalling (Jak-Stat) pathway via expression of an eGFP reporter gene under the control of an IFN-stimulated response element (ISRE) containing MxA promoter.; assay type: functional; set-up: scale not given: direction of the effect not stated beside the values; conditions: 30 µM
# [8] = biological target: T5, Tyrosyl-tRNA synthetase, putative (Trypanosoma cruzi (strain CL Brener)) (UniProt Q4DSP6); experiment: Trypanosoma cruzi tyrosyl tRNA synthetase (TcYRS) _High Tyrosine SOP; assay type: functional; set-up: scale not given: in the data most compounds retested in dose-response had high values; conditions: 30 µM
# T5 sequence (whole entry): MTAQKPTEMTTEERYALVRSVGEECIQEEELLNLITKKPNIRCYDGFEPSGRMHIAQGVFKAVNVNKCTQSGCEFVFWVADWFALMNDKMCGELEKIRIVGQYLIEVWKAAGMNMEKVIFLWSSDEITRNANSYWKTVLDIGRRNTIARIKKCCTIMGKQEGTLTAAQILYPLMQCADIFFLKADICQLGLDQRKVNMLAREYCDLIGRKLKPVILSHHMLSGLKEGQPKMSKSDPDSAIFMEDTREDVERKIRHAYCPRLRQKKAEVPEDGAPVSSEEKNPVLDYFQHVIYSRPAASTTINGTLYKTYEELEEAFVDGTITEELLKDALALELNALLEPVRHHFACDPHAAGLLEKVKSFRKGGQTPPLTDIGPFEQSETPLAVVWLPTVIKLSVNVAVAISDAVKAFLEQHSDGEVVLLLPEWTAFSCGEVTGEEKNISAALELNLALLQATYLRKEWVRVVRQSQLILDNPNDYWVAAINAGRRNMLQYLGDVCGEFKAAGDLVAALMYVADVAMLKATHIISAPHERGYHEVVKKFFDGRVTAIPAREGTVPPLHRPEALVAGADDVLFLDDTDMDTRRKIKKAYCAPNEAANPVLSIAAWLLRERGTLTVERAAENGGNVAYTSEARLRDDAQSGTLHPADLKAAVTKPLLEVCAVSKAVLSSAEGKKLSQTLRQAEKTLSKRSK
# [9] = biological target: T5, Tyrosyl-tRNA synthetase, putative (Trypanosoma cruzi (strain CL Brener)); experiment: Trypanosoma cruzi tyrosyl tRNA synthetase (TcYRS) SOP; assay type: functional; set-up: scale not given: direction of the effect not stated beside the values; conditions: 30 µM
# [10] = biological target: Chromo domain-containing protein 1 (Saccharomyces cerevisiae (strain ATCC 204508 / S288c) (Baker's yeast)) (UniProt P32657); experiment: ScCHD-1 Enzyme Inhibition Assay; assay type: functional; set-up: scale not given: in the data most compounds retested in dose-response had high values; conditions: 30 µM
# Chain of Chromo domain-containing protein 1 (Saccharomyces cerevisiae (strain ATCC 204508 / S288c) (Baker's yeast)) (P32657 whole entry, the tested form may be a part): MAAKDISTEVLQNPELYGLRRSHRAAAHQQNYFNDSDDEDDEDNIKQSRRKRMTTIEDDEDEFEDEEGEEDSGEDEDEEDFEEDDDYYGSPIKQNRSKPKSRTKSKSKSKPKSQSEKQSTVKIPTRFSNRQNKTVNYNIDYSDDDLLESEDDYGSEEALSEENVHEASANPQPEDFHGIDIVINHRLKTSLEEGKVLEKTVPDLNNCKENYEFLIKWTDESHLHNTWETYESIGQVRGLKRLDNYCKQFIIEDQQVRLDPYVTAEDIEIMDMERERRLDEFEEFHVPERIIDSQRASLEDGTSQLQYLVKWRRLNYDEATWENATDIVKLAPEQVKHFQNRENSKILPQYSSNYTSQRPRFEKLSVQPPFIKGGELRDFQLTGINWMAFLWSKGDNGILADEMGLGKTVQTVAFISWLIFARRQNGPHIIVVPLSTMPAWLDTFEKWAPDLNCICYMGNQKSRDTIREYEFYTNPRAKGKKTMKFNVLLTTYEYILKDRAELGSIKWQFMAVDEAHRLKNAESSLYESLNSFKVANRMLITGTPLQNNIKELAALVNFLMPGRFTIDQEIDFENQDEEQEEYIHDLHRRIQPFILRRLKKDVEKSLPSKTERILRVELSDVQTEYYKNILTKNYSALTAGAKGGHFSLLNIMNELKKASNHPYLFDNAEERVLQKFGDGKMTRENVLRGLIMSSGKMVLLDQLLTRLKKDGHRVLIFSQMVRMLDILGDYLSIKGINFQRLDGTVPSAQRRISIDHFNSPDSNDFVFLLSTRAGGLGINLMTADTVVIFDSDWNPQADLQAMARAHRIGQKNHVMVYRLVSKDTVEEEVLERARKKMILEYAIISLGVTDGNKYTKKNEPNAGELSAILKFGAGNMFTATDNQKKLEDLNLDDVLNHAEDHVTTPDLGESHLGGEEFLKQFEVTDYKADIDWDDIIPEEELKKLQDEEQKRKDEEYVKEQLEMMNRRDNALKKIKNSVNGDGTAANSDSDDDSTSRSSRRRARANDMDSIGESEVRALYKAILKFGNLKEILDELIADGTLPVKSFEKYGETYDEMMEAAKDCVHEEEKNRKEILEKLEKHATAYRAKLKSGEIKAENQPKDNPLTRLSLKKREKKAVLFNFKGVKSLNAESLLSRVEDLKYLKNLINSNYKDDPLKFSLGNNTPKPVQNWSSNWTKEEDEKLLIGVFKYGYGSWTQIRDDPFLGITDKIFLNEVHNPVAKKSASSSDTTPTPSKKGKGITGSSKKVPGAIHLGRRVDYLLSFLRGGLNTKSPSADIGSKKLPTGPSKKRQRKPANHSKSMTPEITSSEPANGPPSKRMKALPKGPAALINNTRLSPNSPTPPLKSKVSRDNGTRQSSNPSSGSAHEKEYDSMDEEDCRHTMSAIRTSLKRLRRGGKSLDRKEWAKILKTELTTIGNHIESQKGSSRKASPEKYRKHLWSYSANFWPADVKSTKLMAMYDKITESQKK
# Chain of Protein translocase subunit SecA (Escherichia coli (strain K12)) (P10408 whole entry): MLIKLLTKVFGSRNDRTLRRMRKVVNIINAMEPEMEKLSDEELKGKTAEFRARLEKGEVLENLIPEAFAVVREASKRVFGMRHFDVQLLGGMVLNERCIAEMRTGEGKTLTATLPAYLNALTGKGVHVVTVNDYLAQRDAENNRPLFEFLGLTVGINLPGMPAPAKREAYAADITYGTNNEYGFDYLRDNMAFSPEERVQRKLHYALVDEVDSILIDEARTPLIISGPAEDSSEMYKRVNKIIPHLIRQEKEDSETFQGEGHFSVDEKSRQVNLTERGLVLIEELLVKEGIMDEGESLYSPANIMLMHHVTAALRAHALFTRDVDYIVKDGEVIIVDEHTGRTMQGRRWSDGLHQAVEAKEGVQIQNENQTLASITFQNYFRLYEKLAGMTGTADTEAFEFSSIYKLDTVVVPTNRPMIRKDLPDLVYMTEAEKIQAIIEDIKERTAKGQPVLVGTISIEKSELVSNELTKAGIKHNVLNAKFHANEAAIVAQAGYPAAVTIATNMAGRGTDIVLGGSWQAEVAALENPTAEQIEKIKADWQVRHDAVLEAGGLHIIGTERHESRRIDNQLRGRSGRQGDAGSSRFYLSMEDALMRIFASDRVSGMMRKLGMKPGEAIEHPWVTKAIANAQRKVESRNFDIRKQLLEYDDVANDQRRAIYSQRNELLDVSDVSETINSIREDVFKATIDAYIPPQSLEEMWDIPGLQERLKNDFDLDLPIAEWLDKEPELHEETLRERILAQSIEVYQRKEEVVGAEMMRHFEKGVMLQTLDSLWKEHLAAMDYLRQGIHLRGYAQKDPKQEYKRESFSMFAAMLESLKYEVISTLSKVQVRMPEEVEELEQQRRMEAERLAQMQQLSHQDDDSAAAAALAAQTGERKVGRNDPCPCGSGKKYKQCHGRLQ
# Chain of Sialic acid-binding Ig-like lectin 9 (Homo sapiens) (Q9Y336 whole entry): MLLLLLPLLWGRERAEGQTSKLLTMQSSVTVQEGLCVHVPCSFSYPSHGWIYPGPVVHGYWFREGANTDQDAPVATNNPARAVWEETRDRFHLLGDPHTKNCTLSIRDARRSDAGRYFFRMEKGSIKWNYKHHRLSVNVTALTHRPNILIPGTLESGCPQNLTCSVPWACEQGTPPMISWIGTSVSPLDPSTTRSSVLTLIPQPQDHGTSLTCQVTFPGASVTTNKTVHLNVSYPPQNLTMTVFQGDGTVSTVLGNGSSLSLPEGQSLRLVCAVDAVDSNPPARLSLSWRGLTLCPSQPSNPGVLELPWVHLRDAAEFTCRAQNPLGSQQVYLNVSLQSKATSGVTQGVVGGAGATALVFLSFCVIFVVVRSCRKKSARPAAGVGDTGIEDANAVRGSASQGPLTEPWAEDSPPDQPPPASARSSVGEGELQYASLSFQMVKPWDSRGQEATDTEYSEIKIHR
smiles,measurement,setting,value
O=C(CCC1CCCC1)N1CCC(c2ncc3c(n2)CCNC3)CC1,PXC50,[1]; MAX_EFFECT 18.13380282,< 4
same,PXC50,[1]; MAX_EFFECT 20.42755344,< 4
same,Percent Effect,[2],-7.04%
same,Percent Effect,[3],14.9%
same,Percent Effect,[4],0.0771%
same,Percent Effect,[5],5.51%
same,Percent Effect,Trypanosoma cruzi,2.57%
same,Percent Effect,[6],-6.26%
same,Percent Effect,[7],8.42%
same,Percent Effect,Homo sapiens,31.7%
same,Percent Effect,[8],10.8%
same,Percent Effect,[9],19.5%
same,Percent Effect,[10],-23.3%
